Hits are enriched below; roughly 27% of the tested compounds scored in any of these assays.
CYP2C19 act: activators of human cytochrome P450 2C19; AID 1025; activation factor at 5 µM; P33261; 96,000 tested, under 10 active; recombinant CYP2C19, luciferin-H EGE luminescence; stronger effect = higher value; 0 = fully inhibited enzyme, 1 = untreated enzyme;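 active = activation factor of at least 2 at 5 µM in the primary screen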
CYP2C9 inh: human CYP2C9 inhibition; AID 777; CYP2C9 Supersomes, luciferin-H conversion, luminescence; P11712; inhibition, % at 5 µM; 20% of 96,000 active;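 active = blocking of liver enzyme CYP2C9 beyond about 50% at 5 µM, limit read from the data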
Target sequence (P11712 whole entry, looked up): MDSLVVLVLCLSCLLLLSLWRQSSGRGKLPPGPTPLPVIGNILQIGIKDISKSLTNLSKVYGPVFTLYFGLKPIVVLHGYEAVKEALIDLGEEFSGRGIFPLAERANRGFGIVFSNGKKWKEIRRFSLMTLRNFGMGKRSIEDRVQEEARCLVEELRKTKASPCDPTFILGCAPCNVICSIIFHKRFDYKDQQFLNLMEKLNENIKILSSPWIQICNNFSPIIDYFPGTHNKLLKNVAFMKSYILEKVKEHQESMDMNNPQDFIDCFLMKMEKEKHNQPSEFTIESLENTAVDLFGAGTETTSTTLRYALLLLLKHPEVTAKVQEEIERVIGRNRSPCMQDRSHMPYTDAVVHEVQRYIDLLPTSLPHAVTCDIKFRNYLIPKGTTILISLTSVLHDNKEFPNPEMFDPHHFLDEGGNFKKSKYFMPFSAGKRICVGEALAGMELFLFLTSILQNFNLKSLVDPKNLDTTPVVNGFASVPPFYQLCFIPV
CYP2C19 inh: inhibitors of human CYP2C19; P33261; CYP2C19 Supersomes, luciferin-H EGE luminescence, 30 min; inhibition, % at 5 µM; 21% of 96,000 active; AID 778;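 active = CYP2C19 inhibition above a set limit at 5 µM in the primary screen, cut at about 50% in these data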
CYP2C9 act: increases human cytochrome P450 2C9 activity; P11712; recombinant CYP2C9, luciferin-H conversion, luminescence; stronger effect = higher value; factor 1 = untreated enzyme, 0 = blocked; activation factor at 5 µM; 1.4% of 96,000 active; AID 1024;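 active = activation factor of 2 or more for CYP2C9 at a 5 µM dose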
sEH inh: inhibitors of human soluble epoxide hydrolase. recombinant human sEH enzymatic activity assay. inhibition, % at 2 µM. 0.34% of 91,000 active; in the data active = inhibition above about 80%
sEH activator: soluble epoxide hydrolase (human) activation; 0.04% of 91,000 active; purified human sEH enzymatic activity, activator screen; activation, % at 2 µM; P34913; in the data active = activation above about 37%
Each line names hits and unclear results; the compound was inactive in the other large screens.

Cc1ccc(S(=O)(=O)N2CCCCC2C(=O)N2CCN(C)CC2)cc1 (centres undefined)	none
Cc1ccsc1C(=O)NNC(=S)NCC(C)C	CYP2C19 inh 91.1
CCOC(=O)CSc1nc2c(c(=O)n(C)c(=O)n2C)n1CCCc1ccccc1	CYP2C9 inh 73, CYP2C19 inh 57
CC1(C(=O)O)CCC(C(=O)NC2CCCCC2)C1(C)C (centres undefined)	none
CC(C)n1nc(C(=O)Nc2nnc(SCc3c(Cl)cccc3Cl)s2)c2ccccc2c1=O	CYP2C9 inh 86.4, CYP2C19 inh 66.4
CC1CCN(C(=O)C2CCN(C(=O)c3cc4sccc4n3Cc3ccc(F)cc3)CC2)CC1	CYP2C9 inh 72.9
COc1ccc(-c2cc3nc(C)c(CCC(=O)NCc4ccco4)c(C)n3n2)c(OC)c1	none (no result: CYP2C19 act, CYP2C9 inh, CYP2C19 inh, CYP2C9 act)
O=C(CCCn1c(=O)[nH]c2cc(Cl)ccc2c1=O)NCCC1=CCCCC1	none
O=C(N/N=C/c1ccc(OC(=O)c2cccs2)cc1)c1cccc(F)c1	none
Cc1cnc(NC(=O)CSc2nnc(-c3cccs3)n2C)s1	none
Cc1[nH]nc2ncc(C(=O)c3ccccc3O)cc12	none
C(=N\N1CCN(Cc2cccc3ccccc23)CC1)/c1ccco1	CYP2C19 inh 50
COc1ccccc1NC(=O)CSc1nnc(CC(=O)Nc2cccc(C(F)(F)F)c2)n1C	CYP2C19 inh 51
CCOc1cc(C2NC(=O)NC(C)=C2C(=O)OCc2ccccc2)ccc1O (centres undefined)	CYP2C9 inh 71, CYP2C19 inh 59
O=C(Nc1ccc2c(c1)OCCO2)NC12CC3CC(CC(C3)C1)C2	sEH inh 97.3
CCCC(=O)c1cc(F)c(N2CCOCC2)cc1C	CYP2C19 inh 53
COc1ccc(CCNC(=O)CSc2nnc(CNC(=O)c3ccccc3F)o2)cc1OC	none
CCc1c(C)sc(NC(=O)c2cc(-c3ccco3)on2)c1C#N	none
CCN(CC)C(=O)c1sc(NC(=O)c2ccoc2C)c(C(=O)OC)c1C	none (no result: sEH inh, sEH activator)
CCOc1ccc(S(=O)(=O)N2CCN(c3ccc(OC)cc3)CC2)c2cccnc12	none
OCC12COC(c3ccccc3)N1C(c1ccccc1)OC2 (centres undefined)	CYP2C19 inh 69.4
Cc1nc2nc[nH]n2c(=O)c1NC(=O)CC12CC3CC(CC(C3)C1)C2	none
CCOC(=O)N1CCC(N2C(=O)c3ccccc3C2Nc2c(C)cccc2C)CC1 (centres undefined)	CYP2C9 inh 94, CYP2C19 inh 95
Fc1cc2nc(-c3ccncc3)[nH]c2cc1F	CYP2C19 inh 64
Cc1ccc(N(CC(=O)NC2CCC(C)CC2)S(=O)(=O)c2cccnc2)cc1 (centres undefined)	none
CCN1C(=O)NC2=C(C(=O)c3ccccc32)C1c1ccccc1F (centres undefined)	none
Cc1ccc(CCNC(=O)C2CCC(=O)N2C2CCCC2)cc1 (centres undefined)	none
CCOC(=O)C12CNC(=O)C(C(=O)OCC)(CNC1=O)C2	none
CCOc1ccccc1OCCOCCN1CC(C)OC(C)C1 (centres undefined)	none
CC1=C(C(=O)NCCCOC(C)C)C2(CCC(C)CC2)OC1=O (centres undefined)	CYP2C19 inh 64 (no result: sEH inh, sEH activator)
Cc1ccc(C)c(NS(=O)(=O)c2cc(C(=O)Nc3ccccc3-c3ccccc3)ccc2Cl)c1	CYP2C9 inh 69.7, CYP2C19 inh 79.3
CCCNC(=O)Cn1cnc2sc(C(=O)Nc3cc(OC)c(OC)c(OC)c3)c(C)c2c1=O	none
O=C(Nc1ccc(N2CCN(C(=O)c3ccc(Cl)cc3)CC2)cc1)c1ccc(Br)o1	CYP2C9 inh 57
CCOCCCNC(=O)C(c1ccc(Cl)cc1)N1CCN(C(=O)c2ccco2)CC1 (centres undefined)	none
CC(C(=O)NCc1cccs1)n1cccc1 (centres undefined)	none
COc1ccc(N(C)S(=O)(=O)c2cccc3cccnc23)c(OC)c1	CYP2C19 inh 60.3
NC(=S)N/N=C/c1ccc(-c2ccc(Cl)c(Cl)c2)o1	none
CCc1ccc(C2C(C#N)=C(N)C(C#N)(C#N)C3=CCC(C(C)(C)C)CC32)cc1 (centres undefined)	none (no result: CYP2C19 act, CYP2C9 inh, CYP2C19 inh, CYP2C9 act)
COc1ccccc1-c1nnc(SCc2nc3ccccc3[nH]2)n1C	CYP2C19 inh 80
O=C1CC(C(=O)Nc2ccc(O)c(C(=O)O)c2)C(c2ccccc2)O1 (centres undefined)	none
O=C(c1cc2ccccc2oc1=O)N(Cc1ccco1)C1CCS(=O)(=O)C1 (centres undefined)	none
COc1ccc(-c2nnc(NC(=O)c3ccc(S(=O)(=O)N4CCCc5ccccc54)cc3)o2)cc1	CYP2C9 inh 54
CCOC(=O)c1ccccc1NC(=O)c1ccc(F)cc1	none
COc1ccc(NC(=O)CCOc2ccccc2)c(OC)c1	CYP2C19 inh 73
Cc1cc(NC(=O)C2COc3ccccc3O2)no1 (centres undefined)	CYP2C19 inh 60.6 (no result: sEH inh, sEH activator)
COCC(C)NS(=O)(=O)c1ccc(OC)cc1 (centres undefined)	CYP2C19 inh 61.4
CC(C)NC(=O)c1ccc(CS(=O)(=O)c2ccc(Br)cc2)o1	none
O=S(=O)(c1cnc[nH]1)N1CCCCCC1	none (no result: sEH inh, sEH activator)
CSc1nc2ccccc2n1CC(=O)Nc1ccccc1	CYP2C9 inh 79, CYP2C19 inh 93
O=C(Nc1ccc2c(c1)OCO2)c1ccc(Cl)nc1	none
Cc1cc(C(=O)OCC(=O)NC(=O)NC(C)(C)C)c(C)o1	none
Cc1ncc(CSc2nnnn2-c2ccccc2)c(N)n1	CYP2C19 inh 64
CCOc1ccc(N/C=C/C(=O)c2ccc3ccccc3c2)c([N+](=O)[O-])c1	CYP2C9 act 2.1
Cn1c(SCC(=O)c2cc3ccccc3o2)nnc1-c1ccccc1	CYP2C9 inh 68.2, CYP2C19 inh 83.8
CCCCOC(=O)C(C)Nc1n[nH]c(=S)[nH]c1=O (centres undefined)	CYP2C9 inh 79.4
COc1ccc(/C=C\C(=O)c2c(O)ccc3c(C)cc(=O)oc23)cc1OC	CYP2C19 inh 67.8
O=C(c1ccccc1C(=O)N1CCN(c2ccccc2)CC1)N1CCN(c2ccccc2)CC1	CYP2C9 inh 70
O=S(=O)(NC1CCc2ccccc21)c1ccc(S(=O)(=O)N2CCCC2)cc1 (centres undefined)	none (no result: sEH inh, sEH activator)
CCC(=O)Nc1ccccc1C(=O)OCC(=O)c1ccccc1	CYP2C9 inh 91, CYP2C19 inh 73
CCC(C)c1ccc(OCC(=O)Nc2ccc(Cl)cn2)cc1 (centres undefined)	none
COCCNC(=O)C(c1ccc(C)o1)N(Cc1ccco1)C(=O)c1snc(C(N)=O)c1N (centres undefined)	none (no result: CYP2C19 act, CYP2C9 inh, CYP2C19 inh, CYP2C9 act)
Cc1nc(N2CCN(S(=O)(=O)c3cccc4nonc34)CC2)c2c3c(sc2n1)CCCC3	none (no result: sEH inh, sEH activator)
CC1(C)Cc2c(cnn2-c2ccccc2)C(=O)/C1=N\NC(=O)c1ccccc1	none
Cc1ccc(C)c(Cn2c(C(=O)OC(C)C)cc3c2ccn3C)c1	CYP2C19 inh 55
O=C(CSCC(=O)OCC(=O)c1ccc(Br)cc1)Nc1cccc2ccccc12	none
Cc1ccc(C2Nc3ccccc3-c3nc4ccccc4n32)o1 (centres undefined)	none (no result: CYP2C19 act, CYP2C9 inh, CYP2C19 inh, CYP2C9 act)
CCOC(=O)C1CCN(C(=O)CN(C)S(=O)(=O)c2cc(C)ccc2OC)CC1	CYP2C9 inh 54
